The values that follow come from PubChem BioAssay (NCATS).

Each structure is given as a SMILES string. Several values for one entry are separate records, joined by “and”; a condition that tells them apart may be missing. Equal entries are not always repeated. Results filed as inconclusive are left out. Activity calls are given as the source filed them. Unless noted, calls come from the whole dose curve; as a rule, active = well fitted curve in the direction sought with a large enough effect; inconclusive = small, poorly fitted or top-dose-only effect, or another doubt; inactive = no such curve, though single readings can be large; an effect the other way counts as inactive or inconclusive. Non-standard residues stand in square brackets, D forms with d. Residues, ends and D or L forms follow the SMILES beside them. *: point of attachment. Sta = CC(C)C[C@H](N)[C@@H](O)CC(=O)O; Isovaleryl = CC(C)CC(=O)*

Assay [1] has as its target Phenylethanolamine N-methyltransferase (Homo sapiens) (UniProt P11086). In words: Confirmatory Screen for Target Class Profiling of Small Molecule Inhibitors of Methyltransferases (AID 1745852). The conditions noted are these: MTase-Glo luminescence, SAH detection, recombinant enzyme, stronger effect = lower value; measured here: PNMT max response unless noted.
Assay [2] can be described thus: NCATS anti-infectives library activity on HEK293 viability as a counter-qHTS vs the C. elegans viability qHTS (AID 1745854).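 Note: HEK293 cells exposed to compounds for 24 hr before the viability read; % is set by controls: 0 for no effect and ±100 for the full control effect.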 The conditions noted are these: HEK293 viability counter-screen; series mostly up to 41.8 µM. The essentials: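 Compound titrations (final up to 41.7 uM) were incubated with HEK293 cells for 24 hr at 37C under 5% CO2. Viable cells were quantified with CellTiter-Glo after 10 min at ambient temperature.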
Background: In qHTS, concentration-response curves come from the screen itself.

In assay [3] the target is Glutathione peroxidase 1 (Homo sapiens) (UniProt P07203). In words: Primary qHTS Assay for Inhibitors of Recombinant Selenoprotein Glutathione Peroxidase 1 (GPX1) (AID 1845191). For activity, negative = inhibition: % is set by controls: 0 for no effect and ±100 for the full control effect. Note: nearly all actives have a fitted effect of over 65% in size. Particulars: recombinant GPX1, GR-coupled NADPH fluorescence, 15 min; series mostly up to 48.8 µM. The essentials:
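NADPH consumption tracked by fluorescence at 340/450 nm between t=0 and t=15 min, room temperature. Final mix: 10 nM GPX1, 100 nM glutathione reductase, 1 mM GSH, 0.5 mM NADPH, 0.5 mM cumene hydroperoxide, 0.01% BSA; 30 min compound–enzyme preincubation.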

The target of assay [4] is Phospholipid hydroperoxide glutathione peroxidase GPX4 (Homo sapiens) (UniProt P36969). Put plainly: Primary qHTS Assay for Inhibitors of Recombinant Selenoprotein Glutathione Peroxidase 4 (GPX4) (AID 1845192). For activity change, negative = inhibition: % is set by controls: 0 for no effect and ±100 for the full control effect. Note: nearly all actives have a fitted effect of over 65% in size. Particulars: recombinant GPX4, GR-coupled NADPH fluorescence, 15 min; series mostly up to 50 µM. The essentials: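 NADPH consumption followed by fluorescence at 340/450 nm, t=0 and after 15 min at room temperature. Reaction started with cumene hydroperoxide (0.5 mM final) after 30 min compound–GPX4 preincubation; final 200 nM GPX4, 100 nM GR, 1 mM GSH, 0.5 mM NADPH.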
Sequence of Phospholipid hydroperoxide glutathione peroxidase GPX4 (Homo sapiens) (P36969 whole entry, looked up): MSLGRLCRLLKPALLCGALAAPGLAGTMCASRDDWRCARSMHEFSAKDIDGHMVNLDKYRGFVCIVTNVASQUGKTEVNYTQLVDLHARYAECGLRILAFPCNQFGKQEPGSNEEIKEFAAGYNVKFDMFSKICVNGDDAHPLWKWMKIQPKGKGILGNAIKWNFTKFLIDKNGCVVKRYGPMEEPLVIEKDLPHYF

The nature of assay [5]: Primary fluorescence-based thiol-reactive (MSTI) qHTS assay for identification of artifact compounds. (AID 1845221).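 For activity change, negative = thiol reactive: thiol-reactive compounds lower the probe fluorescence signal.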 Note: nearly all actives have a fitted effect of over 65% in size. Note: potency is the fitted concentration of half-maximal effect. Particulars: MSTI thiol-reactivity probe, 1 h; series mostly up to 53.8 µM. The essentials:
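Compounds were incubated 1 h at room temperature in the dark with the MSTI probe (4 uM) in PBS pH 7.4, 2% DMSO. Signals were normalized between Acetyl-MSTI and MSTI.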

Assay [6] deals with Nanoluciferase (engineered Oplophorus gracilirostris luciferase). Put plainly: Primary Nanoluciferase (NLuc) qHTS assay for identification of artifact compounds. (AID 1845222).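 Note: 0% = DMSO and -100% = no enzyme.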 Particulars: NLuc-conditioned medium, Nano-Glo luminescence, 5 min; series mostly up to 54.1 µM. In short, it runs like this:
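Compounds are pinned into diluted (1:55) conditioned medium of NLuc-expressing S16 cells and held 15 min at room temperature protected from light. Nano-Glo substrate follows, and luminescence is read 5 min later.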

Assay [7] in a line: Primary redox qHTS assay for identification of artifact compounds. (AID 1845223).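 Note: 0% = DMSO and 100% = reference compound.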 The conditions noted are these: Amplex Red/HRP redox cycling with DTT, fluorescence; series mostly up to 53.8 µM. In short, it runs like this: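 Redox-cycling detection via DTT (250 uM final) oxidation coupled to Amplex Red (25 uM)/HRP (250 mU/mL) in HBSS. 15 min preincubation plus 30 min after DTT, room temperature. Ex/Em 525/598 nm; 4-parameter Hill fit against DMSO and 10 uM DA3003.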

The nature of assay [8]: Quantitative High-Throughput drug screen in 47 multiple myeloma cell lines against the NCATS MIPE library collection: FR4_PLB cell viability assay (AID 1918924; note: nearly all actives have a fitted effect of over 35% in size; note: potency is the fitted concentration of half-maximal effect). Particulars: FR4_PLB myeloma cells viability, CellTiter-Glo ATP, 48 h; series mostly up to 45.8 µM. The essentials: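 Approved and investigational drugs from MIPE 4.0 were added by pin tool to 500 cells per well. After 48 hours at 37C, ATP-based CellTiter-Glo luminescence indicated remaining viability.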
A general note: Cellular ATP, detected with luciferase, serves as a proxy for viable cell number.

Assay [9] in a line: Quantitative High-Throughput drug screen in 47 multiple myeloma cell lines against the NCATS MIPE library collection: EJM_DSMZ cell viability assay (AID 1918926; note: nearly all actives have a fitted effect of over 30% in size; note: potency is the fitted concentration of half-maximal effect). Particulars: EJM myeloma cell viability, CellTiter-Glo ATP, 48 h; series mostly up to 45.8 µM. In short, it runs like this: (§1)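 Relative luminescence from CellTiter-Glo served as the viability signal, referenced to DMSO-treated (100%) and cell-free medium (0%) controls. Treatment lasted 48 hours at 37C with 500 cells per well.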

A short description of assay [10]: Quantitative High-Throughput drug screen in 47 multiple myeloma cell lines against the NCATS MIPE library collection: AMO1_DSMZ cell viability assay (AID 1918927; note: nearly all actives have a fitted effect of over 30% in size; note: potency is the fitted concentration of half-maximal effect). The conditions noted are these: AMO1 myeloma cells viability, CellTiter-Glo ATP luminescence, 48 h; series mostly up to 45.8 µM. The essentials: as §1
Assay [11] in a line: Quantitative High-Throughput drug screen in 47 multiple myeloma cell lines against the NCATS MIPE library collection: Delta47_JCRB cell viability assay (AID 1918925; note: nearly all actives have a fitted effect of over 45% in size; note: potency is the fitted concentration of half-maximal effect). Particulars: Delta47 myeloma viability, CellTiter-Glo ATP, 48 h; series mostly up to 45.8 µM. In short, it runs like this: as §1
Assay [12] in a line: Quantitative High-Throughput drug screen in 47 multiple myeloma cell lines against the NCATS MIPE library collection: ARP1_JJKsccF8 cell viability assay (AID 1918928; note: nearly all actives have a fitted effect of over 40% in size; note: potency is the fitted concentration of half-maximal effect). Particulars: ARP1 myeloma cells viability, CellTiter-Glo ATP, 48 h; series mostly up to 45.8 µM. The essentials: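 500 cells/well; MIPE 4.0 library pinned in; 48 h, 37 °C, 5% CO2; CellTiter-Glo ATP luminescence. Controls: DMSO = 100% viability, medium only = 0%.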

Assay [13] can be described thus: NCATS anti-infectives library activity on the primary C. elegans qHTS viability assay (AID 1745855; calls by dose curve; note: potency is the fitted concentration of half-maximal effect). Particulars: C. elegans worm area imaging, day 7; series mostly up to 41.8 µM. The essentials:
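Titration-based screen in worms: eggs hatched overnight in M9, L1 larvae fed TOP10 capsules in S medium with compound, incubated 21 °C for 7 days; fluorescent objects gated by size and intensity at days 0, 3 and 7.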

Assay [14] is described as follows: Quantitative High-Throughput drug screen in 47 multiple myeloma cell lines against the NCATS MIPE library collection: ARD_JJKsccE7 cell viability assay (AID 1918929; note: potency is the fitted concentration of half-maximal effect;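 for viability: 100% = DMSO-only wells and 0% = media-only wells without cells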). The conditions noted are these: ARD myeloma cell line viability, CellTiter-Glo, 48 h; series mostly up to 45.8 µM. The essentials:
as §1

Assay [15] concerns the target Metallo-beta-lactamase type 2 (Klebsiella pneumoniae) (UniProt C7C422). In words: qHTS to identify inhibitors of the New Delhi Metallo-beta-lactamase (NDM): assay validation screen against the NCATS LOPAC Collection (AID 1794843).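 Note: nitrocefin turnover by NDM-1 measured as 485 nm absorbance at plateau; % is set by controls: 0 for no effect and ±100 for the full control effect.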 The conditions noted are these: NDM-1 enzyme, nitrocefin hydrolysis, absorbance 485 nm; series mostly up to 38.4 µM. The essentials: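 Enzyme 2 nM final, 50 mM HEPES pH 7.0, 1 uM ZnSO4, 0.01% Tween20; cpds in DMSO, preincub w/ enzyme; + nitrocefin (50 uM stock); A485 at plateau; no-enzyme column as blank.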

Sequence of Phenylethanolamine N-methyltransferase (Homo sapiens) (P11086 whole entry, looked up): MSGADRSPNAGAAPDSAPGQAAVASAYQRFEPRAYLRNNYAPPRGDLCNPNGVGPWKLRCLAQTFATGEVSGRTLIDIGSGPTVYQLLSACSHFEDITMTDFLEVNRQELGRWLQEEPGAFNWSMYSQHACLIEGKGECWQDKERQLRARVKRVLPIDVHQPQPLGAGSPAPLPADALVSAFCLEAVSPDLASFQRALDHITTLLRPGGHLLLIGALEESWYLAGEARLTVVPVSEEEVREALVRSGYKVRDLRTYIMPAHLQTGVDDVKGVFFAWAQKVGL
Sequence of Glutathione peroxidase 1 (Homo sapiens) (P07203 whole entry, looked up): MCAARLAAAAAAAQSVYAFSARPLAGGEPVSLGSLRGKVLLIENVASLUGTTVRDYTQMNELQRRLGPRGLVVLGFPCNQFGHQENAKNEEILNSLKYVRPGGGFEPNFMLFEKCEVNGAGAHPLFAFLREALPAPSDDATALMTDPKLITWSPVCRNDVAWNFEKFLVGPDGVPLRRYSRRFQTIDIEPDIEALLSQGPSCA
Sequence of Metallo-beta-lactamase type 2 (Klebsiella pneumoniae) (C7C422 whole entry, looked up): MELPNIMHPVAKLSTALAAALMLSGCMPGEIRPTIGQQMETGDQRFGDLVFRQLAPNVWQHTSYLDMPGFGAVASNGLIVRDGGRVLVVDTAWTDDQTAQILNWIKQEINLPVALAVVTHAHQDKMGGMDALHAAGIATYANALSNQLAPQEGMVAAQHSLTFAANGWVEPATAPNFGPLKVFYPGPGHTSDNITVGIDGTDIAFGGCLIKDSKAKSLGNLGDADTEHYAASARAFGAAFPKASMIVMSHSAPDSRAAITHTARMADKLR

For `COc1c(O)cc2c(c1O)[C@@H]1O[C@H](CO)[C@@H](O)[C@H](O)[C@H]1OC2=O`, the activity in assay [1] is -0.831%. Besides, the outcome in assay [2], in assay [6] and in assay [7] was “inactive” in each case. The Potency result in [3], in assay [4], in assay [8], in assay [9] and in assay [10] was “inactive” throughout. For the same compound, in [5], the Potency was 11700 nM (active).

In the case of `COc1cc(Nc2c(C#N)cnc3cc(OCCCN4CCN(C)CC4)c(OC)cc23)c(Cl)cc1Cl`, in [1], the activity is -96.9%. Besides, the Potency entry in assay [3], in [4] and in assay [5] was “inactive” each time. Also, the outcome in [6] and in [7] was “inactive” in each case. Further, the Potency in assay [8] is 23500 nM (active); in assay [11] it was 3720 nM (active); in assay [9] it was 23500 nM (active); in assay [10], 8330 nM (active); in assay [12] it was 18700 nM (active).

For the compound `O=c1oc2cc(O)ccc2s1`, the outcome in [2] was “inactive”. Besides, the Potency result in assay [3], in [4], in [8] and in assay [9] was “inactive” in each case. In addition, in [10], the Potency is 23500 nM (active).

As to `CCN(CCO)CCCC(C)Nc1ccnc2cc(Cl)ccc12` (stereo not given), in assay [2], the activity change, negative = cytotoxicity is -19.5% [at 3.71 µM] (inactive). In addition, the activity change, negative = inhibition in assay [4] was -25.1% [at 4.52 µM] (inactive) and 2.25% [at 4.52 µM] (inactive). For the same compound, the activity change, negative = thiol reactive in assay [5] is -3.32% [at 6.41 µM] (inactive). The activity, negative = inhibition in assay [6] was -2.86% [at 6.45 µM] (inactive). The redox activity (% of DA3003) in [7] was -6.64% [at 6.41 µM] (inactive). Moreover, the Potency result in [8], in [11], in assay [9] and in [12] was “inactive” throughout.

Regarding `CC(C)C[C@H](NC(=O)[C@H](Cc1ccccc1)NC(=O)c1cnccn1)B(O)O`, the Potency in [13] is 2300 nM (active); in assay [8], 9.3 nM (active); in assay [9] it was 16.6 nM (active); in assay [12], 8.3 nM (active). The Potency result in assay [3], in assay [4] and in [5] was “inactive” throughout. Besides, the outcome in assay [6] and in [7] was “inactive” throughout.

Take `CN(C)C(=O)COC(=O)Cc1ccc(OC(=O)c2ccc(N=C(N)N)cc2)cc1`: the outcome in [2] is “inactive”. Also, the Potency entry in assay [3], in [4], in assay [8] and in assay [12] was “inactive” throughout.

For the compound `CC(C)CC(=O)N[C@H](C(=O)N[C@H](C(=O)N[C@@H](CC(C)C)[C@@H](O)CC(=O)N[C@@H](C)C(=O)N[C@@H](CC(C)C)[C@@H](O)CC(=O)O)C(C)C)C(C)C` (Isovaleryl-VV[Sta]A[Sta]-OH), in assay [2], the outcome was “inactive”. Moreover, the Potency result in assay [3], in assay [4], in assay [8], in [9], in assay [12] and in [14] was “inactive” in each case.

For the compound `CN(C)CCCC1(c2ccc(F)cc2)OCc2cc(C#N)ccc21` (stereo not given), the outcome in assay [15], in [6] and in assay [7] was “inactive” in each case. The Potency result in assay [3], in assay [4], in assay [5], in [8], in [10] and in assay [12] was “inactive” in each case. Moreover, the Potency entry in assay [14] is “inactive”.

`CC(C)[C@H](N)C(=O)OCCOCn1cnc2c(=O)[nH]c(N)nc21`: the outcome in [2] is “inactive”. For the same compound, the Potency entry in assay [3], in assay [4], in assay [11], in assay [9], in assay [12] and in [14] was “inactive” each time. Further, in assay [10], the Potency is 26400 nM (active).

With `CCN(CC)CCOc1ccc(Nc2ncc3cc(-c4c(Cl)cccc4Cl)c(=O)n(C)c3n2)cc1`, the activity in assay [1] was -2.93%. In addition, the outcome in assay [15] was “inactive”. For the same compound, the Potency result in assay [3] and in [4] was “inactive” in each case. Also, the Potency was 935 nM (active) in assay [8]; 1320 nM (active) in [11]; 2090 nM (active) in assay [9]; 166 nM (active) in [10]; 2640 nM (active) in assay [12]; 166 nM (active) in [14].
